Shown are actives, neighbours in structure and some others; about 0.91% of the full set was active somewhere.
TRb-SRC2 inh: TRbeta-SRC2 interaction inhibition. TRbeta-SRC2 peptide binding, fluorescence polarization; receptor liganded with 1 µM T3. Potency, µM (titrated, usually from 106 µM), for the others: at the top dose activity change, negative = inhibition, usual class: inhibitors. actives 0.065% (n = 280,000). AID 1469;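 also: plate controls were bound peptide for no effect and peptide without receptor for full effect; nearly all actives have a fitted effect of over 50% in size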
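Human TRb ligand-binding domain (0.6 uM) is mixed with 20 nM Texas Red SRC2 peptide and 1 uM T3; after compound addition and 5 hr at ambient temperature, polarization is measured and normalized to unbound and bound controls.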
BLM helicase inh: Bloom syndrome helicase (human) inhibition. Potency, µM (highest dose often 56.1 µM), for the others: at the highest dose activity change, negative = inhibition, hits mostly inhibitors. P54132. actives 0.2% (n = 350,000). recombinant BLM DNA unwinding, fluorescence dequenching;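 also: plate controls were vehicle for no effect and no enzyme for full effect; nearly all actives have a fitted effect of over 35% in size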
Target sequence (P54132 whole entry, looked up): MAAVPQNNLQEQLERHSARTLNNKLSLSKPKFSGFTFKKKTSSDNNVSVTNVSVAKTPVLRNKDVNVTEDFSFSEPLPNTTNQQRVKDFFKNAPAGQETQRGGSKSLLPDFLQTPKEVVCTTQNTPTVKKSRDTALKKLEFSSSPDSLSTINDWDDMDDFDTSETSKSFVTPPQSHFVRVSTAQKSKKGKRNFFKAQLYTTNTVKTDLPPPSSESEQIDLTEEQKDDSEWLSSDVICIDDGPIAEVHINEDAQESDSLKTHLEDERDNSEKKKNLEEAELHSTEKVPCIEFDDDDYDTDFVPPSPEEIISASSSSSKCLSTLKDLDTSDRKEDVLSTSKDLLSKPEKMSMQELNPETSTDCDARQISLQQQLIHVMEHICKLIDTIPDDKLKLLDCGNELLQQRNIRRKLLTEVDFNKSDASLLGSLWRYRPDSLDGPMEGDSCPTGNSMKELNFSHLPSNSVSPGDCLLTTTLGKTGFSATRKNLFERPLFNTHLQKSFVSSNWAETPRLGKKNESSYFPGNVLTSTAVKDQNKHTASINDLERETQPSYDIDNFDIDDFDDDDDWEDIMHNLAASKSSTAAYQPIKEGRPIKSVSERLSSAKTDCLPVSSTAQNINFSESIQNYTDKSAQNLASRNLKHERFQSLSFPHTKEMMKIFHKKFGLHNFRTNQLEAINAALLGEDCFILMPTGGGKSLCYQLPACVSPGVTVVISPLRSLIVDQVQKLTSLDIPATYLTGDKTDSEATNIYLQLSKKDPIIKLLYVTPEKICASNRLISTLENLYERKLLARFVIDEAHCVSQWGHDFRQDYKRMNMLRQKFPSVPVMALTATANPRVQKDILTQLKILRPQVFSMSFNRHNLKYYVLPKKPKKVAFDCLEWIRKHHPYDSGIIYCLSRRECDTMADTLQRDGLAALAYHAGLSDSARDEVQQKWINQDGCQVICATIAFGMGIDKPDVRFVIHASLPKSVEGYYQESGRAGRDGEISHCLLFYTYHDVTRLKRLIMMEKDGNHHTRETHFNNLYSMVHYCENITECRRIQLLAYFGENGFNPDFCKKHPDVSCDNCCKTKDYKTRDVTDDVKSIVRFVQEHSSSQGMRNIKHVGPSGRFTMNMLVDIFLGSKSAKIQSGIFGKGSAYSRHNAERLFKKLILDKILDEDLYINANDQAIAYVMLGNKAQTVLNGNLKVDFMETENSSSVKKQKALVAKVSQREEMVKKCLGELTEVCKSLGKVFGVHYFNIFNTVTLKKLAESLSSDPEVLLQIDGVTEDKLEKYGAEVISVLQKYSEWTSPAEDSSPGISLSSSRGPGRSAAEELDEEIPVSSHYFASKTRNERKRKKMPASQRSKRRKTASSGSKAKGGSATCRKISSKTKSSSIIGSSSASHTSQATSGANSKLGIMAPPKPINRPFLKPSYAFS
TexasRed fluor: Texas Red fluorescence interference in TRb-SRC2 counter-screen. TRb/SRC2 Texas Red total fluorescence interference. Potency, µM (series often up to 106 µM), inactives show at the top dose fluorescence change, negative = quenching. actives 0.29% (n = 280,000); active = well fitted curve in either direction with a large enough effect; inconclusive = small, poorly fitted or top-dose-only effect
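Human TRb ligand-binding domain at 0.6 uM with 20 nM Texas Red SRC2 peptide in Tris buffer containing 1 uM T3 and 5% DMSO, incubated with compound 5 h at ambient temperature. Total fluorescence (555/632 nm) calculated as parallel + 2 × perpendicular.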
APEX1 inh: inhibitors of human APE1 endonuclease | actives 0.35% (n = 350,000) | Potency, µM (doses to about 65.8 µM), inactives show at the highest dose activity change, negative = inhibition, hits mostly inhibitors | P27695 | recombinant APE1, TAMRA/BHQ-2 abasic DNA cleavage fluorescence;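 also: plate controls were vehicle for no effect and reference inhibitor for full effect; nearly all actives have a fitted effect of over 55% in size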
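Compound pre-exposure to 0.75 nM APE1, 15 min at ambient temperature. Reaction initiated with 50 nM TAMRA/BHQ-2 THF substrate, read immediately in kinetic mode, 525 nm excitation, 598 nm emission.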
WRN helicase inh: blocks human WRN helicase | Q14191 | WRN helicase unwinding, fluorescent forked duplex, kinetic | Potency, µM (doses to about 114 µM), without a hit: top-dose activity change, negative = inhibition, usual class: inhibitors | actives 0.46% (n = 360,000) | AID 651768; also: nearly all actives have a fitted effect of over 55% in size
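Fluorescence dequenching readout, ex 525 nm/em 598 nm, kinetic mode: forked duplex DNA (100 nM final) with adjacent fluorophore and quencher unwound by WRN (20 nM final) with 2 mM ATP. Compound preincubation 15 min, room temperature.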
RECQ1 inh: RECQ1 (human) helicase inhibition; P46063; RECQ1 DNA unwinding, red fluorescence kinetic read; Potency, µM (series often up to 57.3 µM), for inactives: top-dose activity, negative = inhibition, usual class: inhibitors; actives 0.54% (n = 240,000); AID 2549;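 also: plate controls were vehicle for no effect and no enzyme for full effect; nearly all actives have a fitted effect of over 30% in size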
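50 nM RECQ1T1 preincubated 15 min with compound in Tris pH 8.0 buffer with MgCl2, DTT, Tween-20 and 2.5 ug/ml poly(dI-dC); started with 200 nM TAMRA/BHQ-2 forked duplex and 2 mM ATP. Unwinding read as fluorescence (525/598 nm), two reads 2 h apart.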
* hit, by the source's call; i = inactive; ? = inconclusive; . = no result shown; [ ] = another dose, or the depositor's remark. Unless noted, calls follow the shape of the dose curve; as a rule, active = well fitted curve in the direction sought with a large enough effect; inconclusive = small, poorly fitted or top-dose-only effect, or another doubt; inactive = no such curve, though single readings can be large; an effect the other way counts as inactive or inconclusive. Unless noted, % is scaled to controls: 0 for no effect and ±100 for the full control effect; potency is read from the fitted curve at half-maximal effect.

SMILES	TRb-SRC2 inh	BLM helicase inh	TexasRed fluor	APEX1 inh	WRN helicase inh	RECQ1 inh
Cc1ccc2nc(-c3ccc(C#N)cc3)c(Cc3ccccc3C(F)(F)F)n2c1	.	.	.	.	-11.3%	.
COC(=O)C#CC(=O)OC	0.5%	2.6%	-0.7%	-0.7%	.	3.5%
CCOCCOC(=O)c1ccc(NC(=O)/C=C/c2ccc(OC)c(OC)c2)cc1	-16.6%[53 µM]	-2.7%	0.891µM*[quencher]	.	.	.
CSc1nc(NCCN(C)C)c2sc3nc(-c4ccco4)c4c(c3c2n1)CCC4	.	.	.	.	-21.8%	.
COc1ccc(NC(=O)Cc2ccccc2)cn1	1.6%	-6.4%	1.1%	7.8%	-28.7%	-17.3%
Cc1ccc(NC(=O)CCCCCCCCCCC2COCCO2)c(C)c1 (stereo unspecified)	?	0.1%	0.0251µM*[quencher]	3.1%	12.8%	-1.4%
CN(C)CCOCCN(C)C	-0.6%[201 µM]	.	-6.4%[201 µM]	.	.	.
CCCCCCCCCCCCCCCCn1cc[n+](Cc2ccccc2)c1C	-1.2%	?	2.8%	?	.	-24.2%
CN(C)CCCNc1c2ccccc2nc2ccccc12	.	169.1%	.	9.47µM*	?	.
Brc1ccc(C2Nc3cccc4cccc(c34)N2)o1	24.3%	-0.8%	2.82µM*[quencher]	?	-20.5%[57.1 µM]	?
CCN1CCN(c2oc(-c3ccc(COc4ccccc4C)o3)nc2C#N)CC1	-11.3%	-3.6%	28.2µM*[quencher]	.	.	.
Cc1ccc(C)c(N2CCN(C(=O)CS(=O)(=O)c3cccc4nsnc34)CC2)c1	-29.4%	3.8%	0.0355µM*[quencher]	.	.	.
CCCCCCCCCCCCCCCC[n+]1cccc2ccccc21	44.7µM*	-9.2%	-25.5%	16.9%	?	-5.5%
O=C(Nc1cccc(-c2nc3cccnc3s2)c1)c1cccnc1Cl	6.3%	-8.9%	-0.5%	0.9%	10.5%	-9.3%
O=C1[C@@H]2CSC(c3ccc(F)cc3)N2C(=O)N1c1ccc(Cl)cc1 (stereo partly specified)	4.4%	-7.2%	-0.5%	.	.	.
CCc1cccc2c(C(=O)CSc3nncn3-c3ccccc3OC)c[nH]c12	0.0%	1.3%	89.1µM*[quencher]	8.0%	-4.3%	-10.7%
CN(C)C1C(=O)C(C(N)=O)=C(O)[C@@]2(O)C(=O)C3=C(O)c4c(O)ccc(Cl)c4C(O)[C@H]3C[C@@H]12 (stereo partly specified)	-2.0%	-12.9%	-3.6%	8.6%	.	14.0%
O=C(NCCCN1CCOCC1)c1ccc(NS(=O)(=O)c2ccccc2)cc1	.	0.4%	.	-0.5%	-16.6%	.
CC(O)[C@H]1CNCCN1CCc1cccc(F)c1 (stereo partly specified)	.	.	.	-13.1%	-5.5%	.
Cc1nc2cc(C(=O)O)ccc2s1	-0.2%	-5.4%	2.6%	12.4%	2.3%	-3.3%
CCOC(=O)C1CCCN(C(=O)c2cc(S(=O)(=O)N3CCCCC3)ccc2Cl)C1 (stereo unspecified)	.	.	.	19.5%	-32.1%	.
O=C(O)c1ccc2c3c(cccc13)C(=O)N(c1ccccc1)C2=O	2.9%	-13.0%	-1.2%	?	-27.7%	?
CN1/C(=C\P(=O)(N(C)C)N(C)C)C(C)(C)c2ccccc21	25.8%	-7.8%	?	-5.0%	50.1µM*	?
CC1=C(C#N)C(=O)N(C2CCS(=O)(=O)C2)C(=O)/C1=C\c1ccc(C)o1 (stereo unspecified)	4.8%	?	-0.1%	17.8µM*	.	22.4µM*
O=C(O)C1Nc2c(Cl)cc(Cl)c(Cl)c2C2C=CCC12 (stereo unspecified)	.	.	.	.	39.8µM*	.
SMILES	TRb-SRC2 inh	BLM helicase inh	TexasRed fluor	APEX1 inh	WRN helicase inh	RECQ1 inh
O=C(CN1CCN(C(c2ccccc2)c2ccccc2)CC1)N1CCOCC1	-5.1%	1.1%	-4.2%	3.1%	3.8%	8.3%
O=C(NCC(c1cccnc1)N1CCN(c2ccccc2F)CC1)OCc1ccccc1 (stereo unspecified)	-11.5%	-4.5%	-2.7%	-3.1%	-7.7%	-6.5%
COc1ccc(C2C(C#N)=C(N)Oc3c2oc(CO)cc3=O)cc1 (stereo unspecified)	-13.9%	-3.7%	-1.4%	-4.7%	-0.6%	-0.6%
c1ccc2c(c1)ccc1c3ccccc3ccc21	4.6%[201 µM]	.	1.0%[201 µM]	.	.	.
COC(=O)c1ccc(NC(=O)C(c2ccccc2)N2Cc3ccccc3C2=O)cc1 (stereo unspecified)	-7.7%	-7.3%	?	.	.	.
Nc1cn(C2OC(CO)C(O)C2O)c(=O)[nH]c1=O (stereo unspecified)	.	-1.1%	.	18.9µM*	0.3%	.
CCCCCCCCCCCCCCCO	7.6%[201 µM]	.	-4.4%[201 µM]	.	.	.
COCCNC(=O)CSc1n[nH]c(=O)n1CCc1ccccc1	.	0.2%	.	2.8%	1.1%	.
COc1ccc2[nH]c(=O)c(CN(C3CCCCC3)C(c3nnnn3Cc3ccco3)C(C)C)cc2c1 (stereo unspecified)	6.4%	-19.8%	0.9%	-0.7%	?	28.2µM*
Cc1cc(C)c2c(c1C)C(=O)CCC2	.	.	.	.	-4.2%	.
Cc1ccc(C(=O)NC2CC(=O)N(c3ccc4c(c3)OCCO4)C2)cc1[N+](=O)[O-] (stereo unspecified)	.	.	.	30.2%	1.2%	.
CCn1c(CSc2nc3ccccc3s2)nnc1SCC(=O)c1ccc(Cl)cc1	-7.0%	-5.6%	-3.7%	3.2%	79.4µM*	-9.6%
CC(C)(C)C(O)/C(=C\c1ccc(Cl)cc1)n1cncn1 (stereo unspecified)	-6.1%[201 µM]	.	-1.0%[201 µM]	.	.	.
Cc1[nH][nH]c(=O)c1C(c1ccc(-c2cccc(Cl)c2)o1)c1c(C)[nH][nH]c1=O	?	?	-2.1%	10.7%	-30.4%	10.7%
CCN(CC)c1ccc(/C=C/C(=O)C2C(=O)C=C(C)OC2=O)cc1 (stereo unspecified)	?	?	31.6µM*[fluorescent]	?	?	15.8µM*
CC(=O)c1ccc(NC(=O)CSc2nc(N)c3cc4c(nc3n2)CCCC4)cc1	-21.8%	0.9%	89.1µM*[quencher]	5.3%	-19.8%	-10.0%
CCCCCCCC/C=C\CCCCCCCCO	10.8%[201 µM]	.	-0.1%[201 µM]	.	.	.
CCc1ccccc1NC(=O)c1cnc2sc(N3CCCC3)nn2c1=O	-15.9%	1.6%	35.5µM*[quencher]	.	.	.
CCOc1ccc(CCNC(=O)CCc2cn(Cc3ccccc3F)c3ccccc23)cc1OCC	1.8%	0.4%	-1.8%	.	.	.
O=c1c2cc(N3CCOCC3)ccc2[nH]c(=S)n1Cc1ccc(Cl)cc1	6.0%	-8.7%	0.7%	2.1%	-7.4%	-3.5%
CN=c1scc(-c2cccs2)n1/N=C/c1ccc(O)c(O)c1O	2.0%	-18.4%	-15.2%	6.31µM*	?	6.31µM*
Cc1ccc(-c2no[n+]([O-])c2C#N)cc1	.	.	.	-5.2%	.	.
CC(=O)c1ccc(CCCCCCCCCC(=O)O)s1	-3.4%	-1.7%	-0.9%	-2.7%	-13.8%	?
COc1ccc(NC(=O)COC(=O)c2cc3c(s2)CCC3)cc1	.	.	.	5.32µM*	-22.3%	.
CCOC(=O)C1CCN(C(=O)c2ccc3c(c2)sc2nc(-c4ccc(OC)cc4)cn23)CC1	-22.4%	-2.8%	316µM*[quencher]	.	.	.
CC(=O)c1c(C)oc2ccc(NS(=O)(=O)c3ccc(O)c(C(=O)O)c3)cc12	7.2%	0.8%	-0.2%	-4.3%	-24.6%[57.1 µM]	5.1%

Screening results as filed in PubChem.
